Experimental data from the supplement of paper PMC10849652.
Targets with a hit are over-represented here; the source holds about 7,900 in all. About 0.6% of all pairs of compound and target were hits. A number with no mark means an inactive call.

Assays:
Assay in all cases: log2 fold change, soluble protein after heating vs DMSO (PISA); higher = thermal stabilisation; K562 cells, 10 uM, 30 min; active = over 0.2 and 3.5 SD of the protein, either way, in both replicates (recomputed)
[1] = compound: CN1CCN(CCOc2cc(OC3CCOCC3)c3c(Nc4c(Cl)ccc5c4OCO5)ncnc3c2)CC1 [saracatinib]
Procedure, shortened: (§1)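 Soluble protein was defined as the supernatant after 21,000xg for 90 min. It came from K562 cells at 2×10^6 cells/mL given 10 μM compound for 30 min, heated in aliquots for 3 min across 48°C-58°C, pooled, and extracted in PBS with 0.5% NP-40 at 4°C, and was quantified by TMTpro 16plex LC-MS/MS with equalised channel sums. Thermal stability against control samples, from duplicates, is reported as log2 fold change.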

[2] = compound: CN1CCN(c2nc(C3=C(c4c[nH]c5ccccc45)C(=O)NC3=O)c3ccccc3n2)CC1 [sotrastaurin]
Procedure, shortened: as §1

[3] = compound: CN1CC[C@H](c2c(O)cc(O)c3c(=O)cc(-c4ccccc4Cl)oc23)[C@H](O)C1 [alvocidib]
Procedure, shortened: as §1

[4] = compound: CN1CCc2c(c3ccccc3n2Cc2ccc(C(=O)NO)cc2)C1 [Tubastatin A]
Procedure, shortened: as §1

[5] = compound: CNC(=O)C1=CC=CC=C1NC2=NC(=NC=C2Cl)NC3=C(C=C(C=C3)N4CCOCC4)OC
Procedure, shortened: as §1

[6] = compound: CNC(=O)c1ccc(Nc2ncc(C(F)(F)F)c(NCc3nccnc3N(C)S(C)(=O)=O)n2)cc1 [defactinib]
Procedure, shortened: as §1

[7] = compound: CNCc1ccc(-c2[nH]c3cc(F)cc4c3c2CCNC4=O)cc1 [rucaparib]
Procedure, shortened: as §1

[8] = compound: CNc1nc(-c2ccc3c(N)n[nH]c3c2)cc(N2C[C@@H](C(=O)NC3CCCCC3)CC[C@H]2C)n1
Procedure, shortened: as §1

[9] = compound: COC(=O)N[C@@H](C)CNc1nccc(-c2cn(C(C)C)nc2-c2cc(Cl)cc(NS(C)(=O)=O)c2F)n1 [encorafenib]
Procedure, shortened: as §1

[10] = compound: COC(=O)[C@H](CCSC)NC(=O)C1=C(C=C(C=C1)NC[C@H](CS)N)C2=CC=CC=C2
Procedure, shortened: as §1

[11] = compound: COC1=CC=C(C=C1)CN2C=CC3=C2C=C(C=C3)C(=O)NO
Procedure, shortened: as §1

[12] = compound: CON(C)C(=O)N1N=C(c2cc(F)ccc2F)S[C@@]1(CCCN)c1ccccc1 [filanesib]
Procedure, shortened: as §1

[13] = compound: CO[C@H]1C[C@@H]2CC[C@@H](C)[C@@](O)(O2)C(=O)C(=O)N2CCCC[C@H]2C(=O)O[C@H]([C@H](C)C[C@@H]2CC[C@H](n3cnnn3)[C@H](OC)C2)CC(=O)[C@H](C)/C=C(\C)[C@@H](O)[C@@H](OC)C(=O)[C@H](C)C[C@H](C)/C=C/C=C/C=C/1C [zotarolimus]
Procedure, shortened: as §1

[14] = compound: COc1cc(C(=O)O)ccc1NC(=O)[C@@H]1N[C@@H](CC(C)(C)C)[C@](C#N)(c2ccc(Cl)cc2F)[C@H]1c1cccc(Cl)c1F [idasanutlin]
Procedure, shortened: as §1

[15] = compound: COc1cc(Nc2ncc3c(n2)-c2ccc(Cl)cc2C(c2c(F)cccc2OC)=NC3)ccc1C(=O)O [alisertib]
Procedure, shortened: as §1

[16] = compound: COc1cc2nc(-c3cc(F)ccc3O)nc(N[C@@H]3CNC[C@H]3C(C)(C)O)c2cc1OC
Procedure, shortened: as §1

[17] = compound: COc1cc2ncnc(Nc3ccc(F)c(Cl)c3)c2cc1OCCCN1CCOCC1 [gefitinib]
Procedure, shortened: as §1

[18] = compound: COc1cccc2cc(-c3nc([C@H]4CC[C@H](C(=O)O)CC4)n4ncnc(N)c34)[nH]c12
Procedure, shortened: as §1

[19] = compound: CS(=O)(=O)CCNCc1ccc(-c2ccc3ncnc(Nc4ccc(OCc5cccc(F)c5)c(Cl)c4)c3c2)o1 [lapatinib]
Procedure, shortened: as §1

[20] = compound: CS(=O)(=O)N1CCN(Cc2cc3nc(-c4cccc5[nH]ncc45)nc(N4CCOCC4)c3s2)CC1 [pictilisib]
Procedure, shortened: as §1

UniProt P09874, sequence (P09874 whole entry, looked up): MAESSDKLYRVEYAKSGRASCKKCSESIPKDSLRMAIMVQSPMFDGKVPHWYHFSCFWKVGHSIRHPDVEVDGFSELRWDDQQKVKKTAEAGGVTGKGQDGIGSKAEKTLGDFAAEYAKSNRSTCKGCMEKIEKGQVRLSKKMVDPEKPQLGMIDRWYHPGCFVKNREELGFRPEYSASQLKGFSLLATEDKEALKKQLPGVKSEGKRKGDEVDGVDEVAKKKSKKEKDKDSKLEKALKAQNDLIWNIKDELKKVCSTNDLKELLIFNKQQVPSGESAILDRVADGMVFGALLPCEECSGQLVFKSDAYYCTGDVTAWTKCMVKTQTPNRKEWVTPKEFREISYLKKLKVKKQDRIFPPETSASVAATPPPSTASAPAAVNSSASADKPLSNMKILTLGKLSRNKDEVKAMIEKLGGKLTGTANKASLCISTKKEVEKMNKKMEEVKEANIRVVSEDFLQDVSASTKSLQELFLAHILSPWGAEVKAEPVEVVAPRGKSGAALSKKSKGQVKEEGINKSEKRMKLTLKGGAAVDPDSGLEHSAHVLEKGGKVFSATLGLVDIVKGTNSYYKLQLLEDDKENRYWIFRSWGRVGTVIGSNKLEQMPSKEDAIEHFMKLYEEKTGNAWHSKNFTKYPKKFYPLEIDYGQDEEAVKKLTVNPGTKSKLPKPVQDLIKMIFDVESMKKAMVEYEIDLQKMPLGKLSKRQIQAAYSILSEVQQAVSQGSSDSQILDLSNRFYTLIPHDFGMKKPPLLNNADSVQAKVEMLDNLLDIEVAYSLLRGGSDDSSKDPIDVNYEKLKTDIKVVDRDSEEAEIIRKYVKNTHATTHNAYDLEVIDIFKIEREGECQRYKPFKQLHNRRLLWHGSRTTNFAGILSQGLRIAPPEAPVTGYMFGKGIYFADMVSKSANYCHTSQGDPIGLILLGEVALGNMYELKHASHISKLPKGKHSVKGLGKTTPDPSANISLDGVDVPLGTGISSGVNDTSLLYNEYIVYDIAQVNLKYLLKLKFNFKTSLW
UniProt P28070, sequence (P28070 whole entry, looked up): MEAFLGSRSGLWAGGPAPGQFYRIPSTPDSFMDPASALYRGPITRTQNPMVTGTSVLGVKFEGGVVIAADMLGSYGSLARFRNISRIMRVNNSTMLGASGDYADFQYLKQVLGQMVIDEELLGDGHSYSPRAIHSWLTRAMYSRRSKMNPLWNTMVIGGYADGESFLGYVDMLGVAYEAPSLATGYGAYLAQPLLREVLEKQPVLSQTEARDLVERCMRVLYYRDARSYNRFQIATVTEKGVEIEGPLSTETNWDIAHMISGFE
UniProt Q5JVF3, sequence (Q5JVF3 whole entry, looked up): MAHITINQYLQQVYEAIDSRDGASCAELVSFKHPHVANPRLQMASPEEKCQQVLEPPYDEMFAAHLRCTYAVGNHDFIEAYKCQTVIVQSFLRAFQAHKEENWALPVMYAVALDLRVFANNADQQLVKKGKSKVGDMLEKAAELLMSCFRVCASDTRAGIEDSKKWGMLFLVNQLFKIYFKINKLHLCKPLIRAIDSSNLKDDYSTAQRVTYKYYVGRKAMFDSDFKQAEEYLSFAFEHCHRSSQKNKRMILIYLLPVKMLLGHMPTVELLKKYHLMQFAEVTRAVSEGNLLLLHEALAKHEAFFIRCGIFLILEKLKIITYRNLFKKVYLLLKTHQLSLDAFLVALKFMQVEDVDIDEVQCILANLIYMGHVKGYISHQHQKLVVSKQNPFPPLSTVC
UniProt Q9UMR5, sequence (Q9UMR5 whole entry, looked up): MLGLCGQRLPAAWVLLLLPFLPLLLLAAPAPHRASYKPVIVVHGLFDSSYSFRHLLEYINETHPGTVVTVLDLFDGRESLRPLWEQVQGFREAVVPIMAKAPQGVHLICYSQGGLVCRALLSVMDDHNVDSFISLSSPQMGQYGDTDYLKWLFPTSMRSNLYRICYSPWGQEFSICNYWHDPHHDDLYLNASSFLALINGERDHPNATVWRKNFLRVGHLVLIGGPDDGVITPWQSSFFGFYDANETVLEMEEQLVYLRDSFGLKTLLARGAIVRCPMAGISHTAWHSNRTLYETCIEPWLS
UniProt P46020, sequence (P46020 whole entry, looked up): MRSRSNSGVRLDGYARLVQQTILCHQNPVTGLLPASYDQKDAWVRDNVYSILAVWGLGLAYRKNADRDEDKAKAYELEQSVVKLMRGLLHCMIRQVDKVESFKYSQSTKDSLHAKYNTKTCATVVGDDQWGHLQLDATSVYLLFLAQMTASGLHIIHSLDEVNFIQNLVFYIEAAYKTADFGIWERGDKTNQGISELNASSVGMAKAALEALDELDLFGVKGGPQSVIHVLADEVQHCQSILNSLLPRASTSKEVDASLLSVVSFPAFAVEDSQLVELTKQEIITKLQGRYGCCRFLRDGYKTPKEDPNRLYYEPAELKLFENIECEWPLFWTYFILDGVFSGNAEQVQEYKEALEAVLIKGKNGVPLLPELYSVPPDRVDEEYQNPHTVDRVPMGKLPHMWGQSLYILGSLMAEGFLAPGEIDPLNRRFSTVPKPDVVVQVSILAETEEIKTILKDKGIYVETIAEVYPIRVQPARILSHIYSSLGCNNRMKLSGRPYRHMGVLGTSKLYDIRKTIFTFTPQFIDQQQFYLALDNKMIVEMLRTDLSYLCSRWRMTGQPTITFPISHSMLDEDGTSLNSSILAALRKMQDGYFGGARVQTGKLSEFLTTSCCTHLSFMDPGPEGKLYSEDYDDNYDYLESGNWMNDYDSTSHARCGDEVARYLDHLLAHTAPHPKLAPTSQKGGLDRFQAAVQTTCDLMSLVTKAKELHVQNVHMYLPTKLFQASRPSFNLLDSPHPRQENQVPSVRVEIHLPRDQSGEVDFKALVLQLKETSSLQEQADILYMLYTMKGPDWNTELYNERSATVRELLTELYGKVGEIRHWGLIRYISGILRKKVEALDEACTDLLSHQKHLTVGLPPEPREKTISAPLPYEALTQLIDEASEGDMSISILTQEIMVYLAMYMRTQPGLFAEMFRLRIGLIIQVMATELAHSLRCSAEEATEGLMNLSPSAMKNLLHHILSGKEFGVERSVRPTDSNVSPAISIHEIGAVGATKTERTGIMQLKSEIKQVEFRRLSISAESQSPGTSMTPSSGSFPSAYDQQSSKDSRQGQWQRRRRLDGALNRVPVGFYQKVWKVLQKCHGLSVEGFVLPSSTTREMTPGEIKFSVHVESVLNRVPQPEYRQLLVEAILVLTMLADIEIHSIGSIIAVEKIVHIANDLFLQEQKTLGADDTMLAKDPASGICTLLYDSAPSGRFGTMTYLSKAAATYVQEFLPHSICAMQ
UniProt O43395, sequence (O43395 whole entry, looked up): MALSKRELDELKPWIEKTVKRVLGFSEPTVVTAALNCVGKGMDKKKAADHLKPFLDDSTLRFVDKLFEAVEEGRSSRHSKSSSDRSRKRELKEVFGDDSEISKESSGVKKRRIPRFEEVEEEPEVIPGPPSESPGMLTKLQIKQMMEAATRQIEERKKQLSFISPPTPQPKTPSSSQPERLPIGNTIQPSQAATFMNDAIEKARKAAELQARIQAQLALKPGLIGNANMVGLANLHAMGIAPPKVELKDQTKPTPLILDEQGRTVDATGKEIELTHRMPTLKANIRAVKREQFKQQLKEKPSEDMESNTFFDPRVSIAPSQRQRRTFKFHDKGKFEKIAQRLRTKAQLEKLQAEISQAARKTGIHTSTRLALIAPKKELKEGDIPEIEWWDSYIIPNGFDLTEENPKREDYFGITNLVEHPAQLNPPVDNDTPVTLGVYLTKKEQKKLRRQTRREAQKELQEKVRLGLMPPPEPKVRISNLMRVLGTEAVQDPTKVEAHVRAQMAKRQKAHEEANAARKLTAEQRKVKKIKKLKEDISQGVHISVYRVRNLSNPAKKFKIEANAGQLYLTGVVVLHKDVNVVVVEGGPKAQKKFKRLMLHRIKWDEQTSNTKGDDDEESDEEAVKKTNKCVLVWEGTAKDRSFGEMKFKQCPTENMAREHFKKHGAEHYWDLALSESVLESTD
UniProt O94806, sequence (O94806 whole entry, looked up): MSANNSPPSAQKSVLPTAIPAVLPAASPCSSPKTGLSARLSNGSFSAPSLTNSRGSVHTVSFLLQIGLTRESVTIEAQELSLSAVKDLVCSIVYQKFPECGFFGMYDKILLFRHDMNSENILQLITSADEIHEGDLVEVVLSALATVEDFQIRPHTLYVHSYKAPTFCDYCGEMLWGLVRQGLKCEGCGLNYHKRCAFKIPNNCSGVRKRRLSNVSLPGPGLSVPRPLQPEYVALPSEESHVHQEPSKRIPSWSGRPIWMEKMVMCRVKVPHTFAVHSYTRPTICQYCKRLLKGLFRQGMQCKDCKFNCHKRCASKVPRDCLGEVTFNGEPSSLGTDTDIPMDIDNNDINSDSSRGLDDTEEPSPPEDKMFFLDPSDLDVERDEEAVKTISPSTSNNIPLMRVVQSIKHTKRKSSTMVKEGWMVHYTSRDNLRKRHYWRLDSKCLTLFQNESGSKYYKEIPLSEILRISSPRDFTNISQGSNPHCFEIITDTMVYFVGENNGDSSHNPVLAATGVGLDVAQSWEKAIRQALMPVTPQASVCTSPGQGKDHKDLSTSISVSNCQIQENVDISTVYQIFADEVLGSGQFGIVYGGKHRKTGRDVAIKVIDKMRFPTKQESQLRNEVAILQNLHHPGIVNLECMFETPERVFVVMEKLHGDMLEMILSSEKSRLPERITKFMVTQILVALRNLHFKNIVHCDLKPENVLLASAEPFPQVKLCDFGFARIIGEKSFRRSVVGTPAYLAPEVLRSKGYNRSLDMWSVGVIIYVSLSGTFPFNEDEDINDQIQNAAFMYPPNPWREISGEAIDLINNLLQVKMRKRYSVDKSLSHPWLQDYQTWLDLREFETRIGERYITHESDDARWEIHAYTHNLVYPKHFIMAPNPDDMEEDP
UniProt O43924, sequence (O43924 whole entry, looked up): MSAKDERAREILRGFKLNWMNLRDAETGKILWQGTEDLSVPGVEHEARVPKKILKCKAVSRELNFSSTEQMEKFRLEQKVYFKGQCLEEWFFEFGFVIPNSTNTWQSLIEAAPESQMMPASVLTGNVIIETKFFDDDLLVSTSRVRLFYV

Row | Target | log2 fold change [1] | log2 fold change [2] | log2 fold change [3] | log2 fold change [4] | log2 fold change [5] | log2 fold change [6] | log2 fold change [7] | log2 fold change [8] | log2 fold change [9] | log2 fold change [10] | log2 fold change [11] | log2 fold change [12] | log2 fold change [13] | log2 fold change [14] | log2 fold change [15] | log2 fold change [16] | log2 fold change [17] | log2 fold change [18] | log2 fold change [19] | log2 fold change [20]
1 | PRPF3 (UniProt O43395) | -0.023 | -0.114 | 0.24 | 0.07 | -0.021 | -0.239 | -0.041 | -0.001 | 0.171 | -0.025 | 0.18 | -0.038 | -0.048 | -0.029 | 0.031 | -0.07 | 0.06 | 0.072 | -0.02 | -0.022
2 | POLB (UniProt P06746) | -0.21 | -0.16 | 0.195 | 0.138 | 0.062 |  | 0.095 | 0.05 | 0.031 |  |  | -0.155 | 0.215 |  |  | 0.037 | 0.199 |  | -0.006 | -0.022
3 | PLBD2 (UniProt Q8NHP8) | 0.033 | 0.031 | 0.006 | 0.01 | 0.029 | -0.025 | -0.115 | -0.008 | 0.005 | 0.038 | -0.069 | -0.015 | -0.029 | -0.012 | -0.048 | -0.007 | 0.018 | 0.041 | -0.008 | 0.027
4 | PHKA1 (UniProt P46020) | -0.12 | 0.058 | -0.073 | -0.256 | 0.101 |  | -0.283 | 0.027 | -0.295 |  | 0.046 | 0.076 | -0.024 | -0.518 (active) | -0.223 | 0.265 | -0.017 | 0.034 | -0.109 | 0.049
5 | PMM1 (UniProt Q92871) | 0.006 | 0.094 | -0.011 | -0.018 | -0.315 (active) | -0.007 | 0.095 | 0.028 | -0.017 | -0.023 | -0.084 | 0.021 | -0.003 | 0.022 | -0.039 | 0.124 | 0.16 | 0.022 | -0.02 | -0.17
6 | PGK2 (UniProt P07205) | -0.196 | 0.154 | 0.017 | -0.041 |  | 0.037 | -0.248 | -0.131 | -0.056 | 0.038 | 0.016 | -0.003 | -0.029 | 0.001 | 0.08 | 0.14 | 0.068 | 0.001 | -0.093 | 0.041
7 | PARP1 (UniProt P09874) | -0.025 | -0.104 | -0.004 | 0.037 | 0.094 | -0.089 | 1.05 (active) | 0.038 | 0.079 | -0.04 | 0.091 | -0.043 | 0.048 | -0.047 | 0.039 | 0.147 | 0.062 | -0.062 | -0.082 | 0.008
8 | PRKD3 (UniProt O94806) | 0.023 | -0.31 | 0.066 |  | -0.335 | -0.068 |  | 0.002 |  | -0.058 | -0.062 | -0.002 | 0.084 | 0.171 | -0.039 |  |  | 0.149 |  | 0.255
9 | PDE6D (UniProt O43924) | -0.074 | 0.035 | -0.051 | 0.029 | -0.102 | -0.043 |  | 0.119 |  | 0.068 | -0.036 | 0.101 | -0.179 | -0.092 | -0.031 |  | 0.076 | 0.002 |  | 0.078
10 | PDCD6IP (UniProt Q8WUM4) | -0.11 | -0.227 | -0.132 | 0.048 | 0.034 | -0.141 | 0.119 | 0.055 | 0.138 | -0.048 | 0.105 | -0.022 | 0.079 | -0.018 | 0.045 | 0.022 | 0.06 | -0.118 | -0.04 | 0.009
11 | PDE2A (UniProt O00408) | -0.011 | -0.005 | -0.003 | 0.208 | 0.01 | -0.094 | -0.051 | -0.065 | -0.064 | -0.042 | 0.172 | -0.118 | 0.001 | -0.089 | -0.053 | 0.134 | -0.004 | 0.027 | -0.014 | 0.148
12 | POLR2K (UniProt P53803) | -0.024 | 0.032 | 0.14 | -0.031 | -0.057 | 0.034 | 0.039 | -0.047 | -0.174 | -0.063 | -0.052 | 0.071 | -0.05 | -0.101 | -0.005 | 0.134 | -0.012 | -0.213 | 0.003 | 0.117
13 | PPT2 isoform 3 (UniProt Q9UMR5) | 0.042 | 0.022 | -0.04 | 0.018 | 0 | -0.023 | 0.025 | 0.038 | -0.003 | 0.029 | 0.052 | 0.008 | -0.019 | -0.082 | -0.114 | -0.029 | -0.004 | 0.093 | 0.035 | 0.024
14 | PCID2 (UniProt Q5JVF3) | -0.164 | -0.22 | 0.012 | 0.006 | -0.033 | -0.281 | 0.051 | 0.008 | -0.036 | -0.101 | -0.136 | -0.025 | -0.07 |  | 0.087 | 0.009 | 0.039 | -0.023 | 0.175 | 0.013
15 | PRG4 (UniProt Q92954) | 0.008 | 0.136 | 0.007 | 0.004 | 0.14 | 0.055 | -0.072 | 0.031 | 0.001 | -0.109 | 0.17 | 0.081 | -0.955 (active) | 0.174 | 0.01 |  | 0.034 | 0.229 |  | -0.062
16 | POM121 (UniProt Q96HA1) | -0.043 | -0.024 | 0.023 | 0.083 | 0.126 | 0.045 | 0.069 | 0 | 0.075 | -0.002 | -0.03 | 0.055 | -0.018 | 0.146 |  | -0.027 | -0.002 |  | -0.01 | 0.003
17 | PSMB4 (UniProt P28070) | -0.012 | 0.026 | 0.078 | -0.002 | -0.031 | 0.038 | 0.019 | -0.032 | 0.011 | 0.006 | -0.033 | 0.034 | -0.011 | -0.012 | -0.031 | -0.074 | -0.038 | 0.005 | 0.03 | -0.026
